Test results as given in ChEMBL document CHEMBL3988442, “University of Dundee, Small-Polar-MMV Screening Library” (2021).
About 13,000 (27%) of roughly 48,000 compounds showed an effect of 50% or more. The list shows a part of the results.

These molecules were tested on Wolbachia pipientis (assay: Anti-Wolbachia Cell-Based Screen). Details: 5 µM.
Type: functional
Parameters: scale not given: in the data most compounds retested in dose-response had high values

Row | Compound | Percent Effect [%]
1 | COc1cccc2c1OCC(C(=O)N1CCN(C3CCSCC3)CC1)C2 (stereo not given) | -19.41
2 | O=C(CCO)N1CC2(CCN(c3ccccc3)C2)C1 | 3.033
3 | O=C(c1c2c(N3CCCC3)ncnc2n2ccccc12)N1CCOCC1 | -6.579
4 | Cc1ccccc1-n1cnnc1SCCOCC1CCCO1 (stereo not given) | -11.81
5 | Cc1cccc(NCCNc2ccc(C#N)cn2)n1 | 14.53
6 | CNC(=O)C(C)CN(C)C(=O)Nc1ccc(Cl)cc1-n1cccc1 (stereo not given) | 0.2413
7 | COc1ccc(C2OC(COc3ccccc3Br)=NN2C(C)=O)cc1 (stereo not given) | -8.819
8 | Cc1nc(C(C)C)sc1C(=O)N1CCC(C(N)=O)CC1 | 81.6
9 | CC(C)CCC(=O)N1CCC(c2nnc(CN(C)CCO)n2C)CC1 | -15.68
10 | CC(C)(C)NCC(=O)N1CCCC(n2ccnc2)C1 (stereo not given) | -1.533
11 | COc1cccc(C(=O)N2CCN(Cc3nc(C(C)C)no3)CC2)c1 | 117.9
12 | O=C(c1ccccc1OCC1CC1)N1CCCC(n2ccnc2)C1 (stereo not given) | 8.934
13 | CN(c1ncc(C(N)=O)cc1Cl)C1CCC(c2ccccc2)CC1 (stereo not given) | -13.88
14 | COc1ccccc1CNC(=O)Cn1ncc2c1c(C)nn2C | 14.16
15 | CCC(CC)C(=O)NCC1(NC(C)c2ccccc2)CCOCC1 (stereo not given) | -13.17
16 | CS(=O)(=O)CCn1ccc(NCc2ccc(C#N)cc2)n1 | 4.656
17 | Cc1cc(C(=O)N2CCC(c3nccn3CCCN(C)C)CC2)no1 | 1.64
18 | COCCOc1ncccc1C(=O)N(C)c1ccc(OC)c(OC)c1 | -8.68
19 | Cc1cnn(CCNCC(=O)NC(C)c2ccc3c(c2)OCCO3)c1 (stereo not given) | 97.89
20 | CN1CCCn2c(nc(CNS(=O)(=O)C3CC3)cc2=O)C1.O=C(O)C(F)(F)F | -4.96
21 | COC1CCN(S(=O)(=O)N2CCCC(c3cccc(C(=O)O)c3)C2)CC1 (stereo not given) | 12.84
22 | CCc1nnc(NC(=O)c2ccc(C3CCCN3CC(C)C)s2)s1 (stereo not given) | -1.663
23 | CC(C)(C)n1ncc2c(=O)[nH]c(N3CCN(CCO)CC3)nc21 | 1.466
24 | CN(CCCOc1ccccc1)C(=O)CN1CCc2cncnc2C1 | 0.7453
25 | CCN1CCC(CNC(=O)Nc2cnn(CC(N)=O)c2)C1 (stereo not given) | -9.388
26 | CCOCc1cnc2n1CCN(C(=O)Cc1ccco1)C2C (stereo not given) | -11.07
27 | O=C(NCC1CCOC1)c1cc(-c2cccc(Cl)c2)[nH]n1 (stereo not given) | -2.907

Row | Compound | Percent Effect [%]
28 | Cc1ccc(CN2CCNC(=O)C2CC(=O)N2CCSCC2)o1 (stereo not given) | -50.4
29 | CC(C)[C@H](NS(C)(=O)=O)C(=O)NCc1cc(-c2ccccc2)nn1C | 107.7
30 | O=C(NCCNc1cc(-n2cccc2)ncn1)c1cccs1 | 19.24
31 | Cc1nc(N(C)C)nc(NCCc2c[nH]cn2)c1C | 92.29
32 | COCCN1CCC12CCN(C(=O)c1ccsc1)CC2.O=C(O)C(F)(F)F | -8.3
33 | Cc1nc2ccccn2c1CN1C[C@@H](CN(C)C)[C@@H](CO)C1 | -2.196
34 | COC(=O)N1CCCN(C(=O)NC2CCc3ccccc3C2)CC1 (stereo not given) | -2.418
35 | Cc1cc(C(=O)NCc2csc(N(C)C)n2)c2ccc(C)c(C)c2n1 | 2.506
36 | O=C(COc1cccnc1)NCc1nncn1C1CCCCC1 | -1.054
37 | CC1(C)CC(CN2CCC3(CCC(=O)N(C4CCC4)C3)CC2)CCO1 (stereo not given) | -1.352
38 | CC(C)N(C)Cc1cnc2n1CCN(Cc1ccco1)C2.O=C(O)C(F)(F)F.O=C(O)C(F)(F)F | 165.9
39 | Cc1ccc(CN(C)Cc2ncc(C(C)(C)C)o2)o1 | 106.2
40 | Cc1cnn(C2CCCN(C(=O)c3ccc(NC4CC4)nc3)C2)c1 (stereo not given) | 77.38
41 | Cc1ccc(CNC(CCO)C2CCCCC2)nc1 (stereo not given) | 14.22
42 | Cn1cccc1C(=O)N1CCc2ncc(Cn3cccn3)n2CC1 | -10.36
43 | Clc1ccccc1CCN1CCN(c2ccc3nncn3n2)CC1 | 114.3
44 | CC(NC(=O)NCCCn1cccn1)c1ccc2c(c1)NC(=O)CO2 (stereo not given) | -10.21
45 | O=C(NCCNc1cnccn1)N1CCN(Cc2cccnc2)CC1 | 1.12
46 | O=C(NCCNc1ccc(C(F)(F)F)cn1)c1ccc(Br)cc1 | 145.4
47 | CCc1nnsc1C(=O)N(C)Cc1ccc(Br)o1 | 14.42
48 | Cc1n[nH]c(=O)c2c(NC(=O)CN3CCC(C)CC3)oc(C)c12 | 8.431
49 | Cc1ccccc1OCC(O)C(=O)N1CCC2(CC1)CN(C)C(=O)O2 (stereo not given) | -0.4396
50 | COc1ccccc1OCc1cc(C(=O)N2CCOCC2CO)n[nH]1 (stereo not given) | -19.45
51 | CN1CCOC(CN(C(=O)Cc2ccccc2F)c2nccs2)C1 (stereo not given) | -6.62
52 | CCc1cnc(CN(C(C)=O)C2CCN(CCc3ccccn3)C2)o1 (stereo not given) | 119.1
53 | COc1ncc(NCc2csc(-c3ccco3)n2)cc1C(N)=O | -5.121
54 | CN(C)c1ccccc1C(=O)N1CCCC(c2ccc(C(=O)O)cc2)C1 (stereo not given) | 127.7

Row | Compound | Percent Effect [%]
55 | CC(=O)NCc1ccc(C(=O)N2CCCCC2Cn2cccn2)o1 (stereo not given) | -0.4212
56 | CC(=O)N1CCC(NC(=O)c2ccccc2-n2cnnn2)CC1 | 3.237
57 | CC(=O)N1CCCN(C(=O)NCCCN(C)S(C)(=O)=O)CC1 | -3.578
58 | Fc1ccc(Nc2ccc(C3CCN(Cc4ncc[nH]4)CC3)nc2)nc1 | 114.5
59 | O=C(Cc1ccco1)N1C[C@H]2CCC[C@@]2(COCC2CC2)C1 | 4.43
60 | CCC(CO)N(Cc1ccsc1)Cc1c(C)nn(C)c1Cl (stereo not given) | 83.51
61 | COc1cc(OC)cc(-c2noc(CN)n2)c1 | -5.186
62 | CC(C)[C@H](NS(C)(=O)=O)C(=O)NCc1cc(-c2ccco2)n[nH]1 | 84.23
63 | COc1cccc(C(=O)NCC(c2cccn2C)N2CCCC2)c1OC (stereo not given) | 106.1
64 | CC(Oc1ccccc1C(F)(F)F)C(=O)NCCC(=O)N(C)C (stereo not given) | 4.179
65 | CSc1nc2cc(C)n(CC(=O)NC(C)C)c2c(=O)n1CC(C)C | 0.5328
66 | O=C(NCCn1ccnc1)C1(c2ccc3c(c2)OCCO3)CCCC1 | 33.12
67 | CCN(CC)C(=O)c1ccn(COc2cc(C)cc(C)c2)n1 | 11.03
68 | COC(=O)CCc1c(C)nc2cc(O)nn2c1C | 10.93
69 | Cc1nc(CN2C(=O)C[C@@H]3[C@@H]2CCN3Cc2cnn(C)c2)cs1 | 96.83
70 | CCOc1ccc(NC(=O)NCc2csc(NC)n2)cc1C | -0.8345
71 | Cc1ccc(CN(C)C(=O)CN2CCCCC2Cn2cncn2)o1 (stereo not given) | -8.08
72 | CC(C)CN1CCc2[nH]cnc2C12CCN(C(=O)c1ccccn1)CC2 | 2.853
73 | CCOC(=O)c1n[nH]cc1CN1CCOC(Cc2ccc(OC)cc2)C1 (stereo not given) | -36.24
74 | CN(CCCc1cc(-c2cccc(F)c2)n[nH]1)C(=O)Cn1cncn1 | -5.082
75 | CN(Cc1cc(C2CC2)on1)C(=O)CN1C(=O)OC(C)(C)C1=O | -4.246
76 | CCCN(Cc1cccnc1)C(=O)C1CCN(Cc2ccco2)CC1 | 2.103
77 | CC(C)N(CCNCc1ccc(C#N)cc1)C1CC1 | -21.35
78 | CC(O)CN(CC(=O)NC1CCCCC1)c1ccccc1 (stereo not given) | -11.54
79 | COc1c(CNCc2cccnc2N2CCN(C)CC2)c(C)nn1C | 102
80 | COCc1ccc(OC)c(CNC2CCCNC2=O)c1 (stereo not given) | 133.5
81 | O=C(c1cn(CC(=O)N2CCc3[nH]cnc3C2)c2ccccc12)C1CC1 | 1.32

Row | Compound | Percent Effect [%]
82 | CC(C)C(C)NC(=O)Nc1ccc(CS(=O)(=O)C(C)C)cc1 (stereo not given) | 98.92
83 | CC(C)C(=O)N1CCC(C)(c2cc(O)[nH]n2)CC1 | 136.2
84 | CNC(=O)c1cc2c(nc1N(C)C)CCN(S(=O)(=O)C1CC1)CC2.O=C(O)C(F)(F)F | -2.828
85 | COc1cc(F)ccc1C(C(=O)O)N(C)Cc1ccon1 (stereo not given) | 19.52
86 | Cc1nccc(-c2ccccc2)c1C(=O)N1CC[C@](C)(O)C(C)(C)C1 | -0.4275
87 | CCc1cnc(N2C[C@H]3CN(Cc4csc(C)n4)C(=O)[C@H]3C2)nc1.O=C(O)C(F)(F)F | -9.51
88 | CCn1cc2c(n1)C(COCC1CC1)CN(C(=O)c1ccsc1)C2 (stereo not given) | 2.501
89 | O=C(CCn1cncn1)NCC(c1ccco1)N1CCCC1 (stereo not given) | 144.5
90 | CC(C)(O)CSCCNC(=O)c1ccc(F)cc1Cl | -9.614
91 | Cc1nccc(N2CCCC2CCNS(C)(=O)=O)n1 (stereo not given) | 105.7
92 | CCN(Cc1ccc2cccc(O)c2n1)CC1CCCO1 (stereo not given) | 12.41
93 | O=C1CC2(CCSC2)C(=O)N1CCCc1ccccc1 (stereo not given) | -8.478
94 | CN1CCC(Cc2noc(-c3cccc(Oc4ncccn4)c3)n2)CC1 | 7.717
95 | CCC(Nc1ccc(Oc2ccc(C#N)cc2OC)cc1)C(N)=O (stereo not given) | -15.11
96 | CC(C)COc1cncc(NC(CO)c2ccco2)n1 (stereo not given) | -5.064
97 | O=C(c1ccccn1)N1CCC(Oc2cccnc2)CC1 | -15.11
98 | Cc1cc(F)ccc1OC1(C(=O)O)CCN(Cc2ccncc2)CC1 | 7.519
99 | Cc1csc2ncc(-c3ccnc(N4CCC[C@@H]4CO)n3)c(=O)n12 | 56.16
100 | Cc1ccc(CN2CCC[C@]3(C(=O)O)CN(c4ncccn4)C[C@@H]3C2)o1.O=C(O)C(F)(F)F | -9.127
101 | O[C@H]1COCCN(Cc2cccc3c2OCO3)C1 | -4.774
102 | CCC1=NOC(CNCc2cnc(-c3ccccc3C)s2)C1 (stereo not given) | -1.087
103 | CC(C)(C)C(=O)CN1CCc2ccccc2NCCC1=O | 91.03
104 | O=c1c2cccc(F)c2ncn1CCN1CCNCC1 | -5.542
105 | CCc1nc(C)c(C(=O)N2C[C@H]3CC[C@@H]2CN(S(=O)(=O)N(C)C)C3)s1 | 8.94
